# According to PubChem BioAssay (NCI):
# This is part of a sample that, as a whole, favours compounds with a hit. Of some 83,000 tested, about 20% had one in any assay.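 Cell lines were cultured in 96-well plates, exposed to a single compound concentration, and assessed for percent growth 48 hours later.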 Unmarked numbers belong to inactive results. Activity calls are given as the source filed them. How the source made its calls: active means growth percent below 10; inactive means the rest.
# What was measured:
# Assay in all cases: NCI-60 one-dose screen, 48 h (100 = growth as untreated, 0 = no growth, -100 = all killed)
# Details in all cases: 10 µM unless noted
# [1] = tested on: SR leukemia
# [2] = tested on: RPMI-8226 leukemia
# [3] = tested on: OVCAR-8 ovarian
# [4] = tested on: OVCAR-5 ovarian
# [5] = tested on: OVCAR-4 ovarian
# [6] = tested on: SK-OV-3 ovarian
# [7] = tested on: IGROV1 ovarian
# [8] = tested on: OVCAR-3 ovarian
# [9] = tested on: HS 578T breast
# [10] = tested on: NCI/ADR-RES ovarian
SMILES,growth [1],growth [2],growth [3],growth [4],growth [5],growth [6],growth [7],growth [8],growth [9],growth [10]
CC(C)c1cc(C(=O)O)c(O)c(C(C)C)c1.CC(C)c1cc(C(=O)O)c(O)c(C(C)C)c1.[Mn],93.5%,98%,101%,116%,96.3%,110%,114%,96.9%,107%,118%
CC(=O)c1c(C)[nH]c(-c2nc3ccc(N4CCN(C)CC4)cc3[nH]2)c1-c1ccc(N(C)C)cc1,33%,0.258% (active),43.7%,41.6%,37.2%,12.6%,15.6%,34.6%,21.1%,34.2%
COc1cc2c(cc1-c1c(C)noc1C)ncc1nc(C3CCC(F)(F)CC3)n([C@@H](C)COC(F)F)c12,24.7%,17.3%,46.1%,61.9%,43.2%,7.59% (active),48.9%,39%,8.57% (active),40.8%
CCCCC[C@H]1C/C=C2/C(=O)C(Cl)=C[C@@H]2C/C=C\CCCC(=O)O1,2.6% (active),-23.5% (active),-19.1% (active),-64.9% (active),16.3%,-15.2% (active),-61% (active),-89.5% (active),,12.1%
NC(N)=N/N=C/c1ccc(-c2ccc(-c3ccc(Cl)cn3)s2)cc1,11.6%,38.4%,99.3%,107%,99.3%,,91.1%,85.9%,92.3%,50.8%
C/C(=N/NC(N)=S)C(=O)O,90%,75.2%,71.2%,91.1%,85.5%,107%,56.7%,77%,,65.3%
COc1ccc2c(c1)c(-c1nc(-c3cn(C)c4ncccc34)cs1)cn2CCN,27.4%,75.8%,71.1%,78.1%,41.1%,94.9%,41.8%,88.8%,,88.1%
NCCNc1nc(-c2ccccc2)nc2nc(-c3ccccc3)oc12,7.63% (active),68.7%,97.7%,105%,96.5%,,81.8%,88.2%,91.3%,91.8%
CC(C)(C)c1ccc(OP(=S)(N/N=C/c2ccccc2O)Oc2ccc(C(C)(C)C)cc2)cc1,61.6%,45.8%,82.8%,91.6%,65.1%,65.2%,63.5%,47.5%,,87.8%
O=C1c2ccccc2C(=Cc2ccccc2)c2ccccc21,8.17% (active),22.4%,21.6%,43.3%,6.28% (active),-3.56% (active),40%,-36.5% (active),,-64.4% (active)
CC(=O)OC[C@]12CC[C@@H](/C(C)=N/O)[C@@H]1[C@H]1CC[C@@H]3[C@@]4(C)CCCNC(C)(C)[C@@H]4CC[C@@]3(C)[C@]1(C)CC2,51.8%,49.2%,73.3%,103%,53.9%,62.9%,88.9%,65.7%,,77.4%
O=C(/C=C\c1ccc2c(c1)OCO2)/C=C/c1ccc2c(c1)OCO2,10.5%,-9.97% (active),101%,108%,84.9%,92%,88.9%,69.5%,,92.1%
CC(=O)N1N=C(c2ccc(C)cc2)CC1c1ccc(Oc2ccc(Br)cc2)cc1 (stereo not drawn),93.9%,74.8%,85.2%,88.9%,74.6%,62.1%,66.7%,88.3%,,73.1%
Cc1ccc(Sc2sc(-c3ccccc3)nc2[P+](c2ccccc2)(c2ccccc2)c2ccccc2)cc1,-10.1% (active),-39.2% (active),7.53% (active),25.4%,2.09% (active),-22.5% (active),-0.559% (active),-9.1% (active),,-7.72% (active)
CN1CCN(c2nc(-c3cccc4ccccc34)nc3sc4c(c23)CCCCCC4)CC1,47.1%,79.3%,93%,90.2%,83.8%,89.2%,72.6%,,86.1%,87.4%
Cn1cc(-c2csc(-c3cn(CCCN4CCCCC4)c4ccccc34)n2)c2cccnc21,-50.7% (active),-35.9% (active),-68.4% (active),92.9%,-48.2% (active),94.7%,79.6%,-80.9% (active),,-25% (active)
c1cc(N2CCCC2)c2nc(-c3[nH]ncc3Nc3ncnc4[nH]ccc34)[nH]c2c1,5.49% (active),-7.49% (active),1.75% (active),-9.59% (active),-13.6% (active),-8.07% (active),-17.9% (active),-14% (active),,-21.1% (active)
CC(=O)Cc1nsc(NC(=O)c2ccoc2COc2ccccc2)n1,104%,88.6%,103%,94.1%,103%,111%,95.9%,111%,,99.1%
CN(C)c1ccc(-c2ccc(-c3ccc(C(=N)N)c(F)c3)s2)cc1,1.32% (active),-52.6% (active),-26.4% (active),-89.2% (active),-85.1% (active),,-84% (active),-88.2% (active),102%,-49.2% (active)
CCCC(=O)N1CCCCC1CC (stereo not drawn),102%,95.7%,95.3%,87.5%,102%,111%,120%,105%,,115%
C=C(C)[C@@H]1CC[C@]2(C)[C@H](CC=C3[C@@H]4CC(C)(C)CC[C@]4(C=O)CC[C@]32C)[C@@]1(C)CCCN,-31.5% (active),14.2%,77.8%,91.8%,85.7%,94.2%,88.4%,80.1%,,87.2%
NC(=O)[C@@H]1CC2CCC1C2 (stereo partly drawn),90.6%,93.3%,108%,95%,106%,101%,110%,93.4%,,121%
C=C(C)[C@@H]1CC[C@]2(C(=O)O)CC[C@]3(C)[C@H](CC[C@@H]4[C@@]5(C)C/C(=C/c6cccc(I)c6)C(=O)C(C)(C)[C@@H]5CC[C@]43C)[C@@H]12,24%,9.91% (active),20.5%,81.3%,3.26% (active),24.2%,47.6%,5.15% (active),,31.5%
O=[N+]([O-])c1cc(S(=O)(=O)c2ccc(F)c([N+](=O)[O-])c2)ccc1F,9.57% (active),6.35% (active),80.9%,122%,112%,117%,,101%,80.6%,108%
N=C(N)c1ccc(-c2ccc(-c3cc(F)cc(F)c3)o2)nc1,7.21% (active),60.5%,97.5%,88.9%,96.2%,,88.6%,95.6%,,
Nc1ccc(Br)cn1,98.9%,101%,102%,93%,101%,103%,110%,,99.5%,103%
Oc1cc(/C=C/c2nc(N3CCOCC3)c3cc(Cl)c(Cl)cc3n2)cc(O)c1O,87.8%,103%,107%,102%,110%,105%,108%,,118%,100%
COc1cc2nc(Cl)nc(Nc3cccc(C(=O)/C=C/c4ccc(Br)cc4)c3)c2cc1OC,14.7%,-2.21% (active),84.7%,102%,93%,96.7%,86.8%,88.6%,,92.2%
